Compounds without any hit were thinned out: in the full panel of roughly 79,000, 15% have a hit. Unmarked numbers belong to inactive results. Activity calls are given as the source filed them. Rule as the data show it: active = growth inhibition above about 70%; inactive = the rest.

Test [1] is described as follows: NCI Yeast Anticancer Drug Screen. Data for the rad50 strain (AID 155).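 Also: 0% = growth of vehicle-only cultures of the same strain.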 The note with it: S. cerevisiae rad50 strain growth inhibition, hits give high values. The procedure, abridged: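 A DNA repair-deficient yeast mutant serves as the test organism; compound-induced growth inhibition is calculated against vehicle-treated cells.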
The nature of test [2]: NCI Yeast Anticancer Drug Screen. Data for the mec2-1 strain (AID 157). The conditions noted are these: S. cerevisiae mec2-1 strain, hits give high values. The procedure, abridged: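 Mutant yeast (mec2-1) grown with compound; growth inhibition relative to vehicle control reported.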
The nature of test [3]: NCI Yeast Anticancer Drug Screen. Data for the sgs1 mgt1 strain (AID 161).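 Also: 0% = growth of cultures given vehicle only.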 The note with it: S. cerevisiae sgs1 mgt1 strain, hits give high values. The gist of the method:
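Yeast cells carrying a defined DNA-repair defect were exposed to test compounds. Growth inhibition was measured relative to vehicle-treated controls.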

A short description of test [4]: NCI Yeast Anticancer Drug Screen. Data for the cln2 rad14 strain (AID 165).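 Also: 0% = growth equal to vehicle treated cultures.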 The conditions noted are these: S. cerevisiae cln2 rad14 strain, hits give high values. The procedure, abridged:
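Readout is yeast growth inhibition versus vehicle-treated controls, using a strain with cln2 and rad14 alterations exposed to compound.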

The nature of test [5]: NCI Yeast Anticancer Drug Screen. Data for the bub3 strain (AID 167). The note with it: S. cerevisiae bub3 mutant strain, hits give high values. The gist of the method: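 Inhibition values come from growth of compound-treated mutant yeast normalised to vehicle-treated controls.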
Test [6] can be described thus: NCI Yeast Anticancer Drug Screen. Data for the mlh1 rad18 strain (AID 175). The note with it: S. cerevisiae mlh1 rad18 strain growth inhibition, hits give high values. The gist of the method: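 Genetically defined yeast (DNA repair-deficient) exposed to compounds; growth inhibition determined relative to vehicle.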
The mark [7] stands for this setting: at 5.0 µM (retest, dose inferred, filed as 0.5).
Where [8] appears, read: at 50.0 µM (retest, dose inferred, filed as 5.0).

Turning to `CC1(C)OC2C(COC(c3ccccc3)(c3ccccc3)c3ccccc3)OC(n3cnc4c(=O)[nH]cnc43)C2O1` (stereo not given), the growth inhibition in test [1] (setting [7]) is 43%; in test [1] (setting [8]), 97% (active); in test [1] (at 50.0 µM) it was 69%; in test [2] (setting [7]), 62%; in test [2] (setting [8]), 99% (active); in test [2] (at 50.0 µM), 62%. For the same molecule, the growth inhibition in test [3] (setting [7]) is 24%; in test [3] (setting [8]) it was 99% (active); in test [3] (at 50.0 µM), 56.5%; in test [4] (setting [7]), 19%; in test [4] (setting [8]) it was 97% (active); in test [4] (at 50.0 µM), 50.9%. The growth inhibition in test [5] (setting [7]) is 30%; in test [5] (setting [8]), 98% (active); in test [5] (at 50.0 µM), 49.9%; in test [6] (setting [7]), 84% (active); in test [6] (setting [8]) it was 98% (active); in test [6] (at 50.0 µM) it was 61.9%.
Turning to `CC(=O)NC1=C(Cl)C(=O)c2ccccc2C1=O`, the growth inhibition in test [1] (setting [7]) is 91% (active); in test [1] (setting [8]), 99% (active); in test [1] (at 50.0 µM), 99.5% (active); in test [2] (setting [7]) it was 93% (active); in test [2] (setting [8]) it was 99% (active); in test [2] (at 50.0 µM), 99.5% (active). Moreover, the growth inhibition in test [3] (setting [7]) is 70% (active); in test [3] (setting [8]), 100% (active); in test [3] (at 50.0 µM), 99.7% (active); in test [4] (setting [7]), 21%; in test [4] (setting [8]), 99% (active); in test [4] (at 50.0 µM) it was 98.8% (active). Also, the growth inhibition is 96% (active) in test [5] (setting [7]); 99% (active) in test [5] (setting [8]); 99.4% (active) in test [5] (at 50.0 µM); 96% (active) in test [6] (setting [7]); 99% (active) in test [6] (setting [8]); 99.5% (active) in test [6] (at 50.0 µM).
In the case of `CCO/C=C1\N=C(C(O)(c2ccc(Cl)cc2)c2ccc(Cl)cc2)OC1=O`, the growth inhibition in test [1] (setting [7]) is -1%; in test [1] (setting [8]), 3%; in test [1] (at 50.0 µM), 48.7%; in test [2] (setting [7]), 1%; in test [2] (setting [8]), 16%; in test [2] (at 50.0 µM) it was 16%. For the same molecule, the growth inhibition was -2% in test [3] (setting [7]); 1% in test [3] (setting [8]); 18.8% in test [3] (at 50.0 µM); 1% in test [4] (setting [7]); -1% in test [4] (setting [8]); 44.5% in test [4] (at 50.0 µM). Further, the growth inhibition in test [5] (setting [7]) is 13%; in test [5] (setting [8]) it was 8%; in test [5] (at 50.0 µM) it was 43.1%; in test [6] (setting [7]), -1%; in test [6] (setting [8]), 10%; in test [6] (at 50.0 µM), 34%.
For `N#CS/C(C(Cl)=C(Cl)Cl)=C(/Cl)[N+](=O)[O-]`, the growth inhibition in test [1] (setting [7]) was 99% (active); in test [1] (setting [8]) it was 100% (active); in test [1] (at 50.0 µM), 88.8% (active); in test [2] (setting [7]) it was 99% (active); in test [2] (setting [8]), 100% (active); in test [2] (at 50.0 µM), 92% (active). Besides, the growth inhibition in test [3] (setting [7]) is 99% (active); in test [3] (setting [8]) it was 99% (active); in test [3] (at 50.0 µM), 85.9% (active); in test [4] (setting [7]) it was 99% (active); in test [4] (setting [8]), 99% (active); in test [4] (at 50.0 µM), 89.5% (active). Also, the growth inhibition was 99% (active) in test [5] (setting [7]); 100% (active) in test [5] (setting [8]); 90% (active) in test [5] (at 50.0 µM); 99% (active) in test [6] (setting [7]); 99% (active) in test [6] (setting [8]); 84% (active) in test [6] (at 50.0 µM).
With `CC(C(=O)c1ccc2cc(Br)c3ccccc3c2c1)N(C)C` (stereo not given), the growth inhibition in test [1] (setting [7]) is -6%; in test [1] (setting [8]) it was 99% (active); in test [1] (at 50.0 µM), 99.4% (active); in test [2] (setting [7]), 1%; in test [2] (setting [8]) it was 99% (active); in test [2] (at 50.0 µM), 98.5% (active). Also, the growth inhibition in test [3] (setting [7]) was -14%; in test [3] (setting [8]), 100% (active); in test [3] (at 50.0 µM), 99.2% (active); in test [4] (setting [7]) it was -5%; in test [4] (setting [8]) it was 99% (active); in test [4] (at 50.0 µM), 99.5% (active). Also, the growth inhibition was 25% in test [5] (setting [7]); 99% (active) in test [5] (setting [8]); 99.4% (active) in test [5] (at 50.0 µM); 5% in test [6] (setting [7]); 99% (active) in test [6] (setting [8]); 99.3% (active) in test [6] (at 50.0 µM).
With `COc1ccc(C2SCC(=O)N2c2ccc(-c3ccc(-n4c(-c5ccccc5)nc5ccccc5c4=O)cc3)cc2)cc1` (stereo not given), the growth inhibition in test [1] (setting [7]) is 0%; in test [1] (setting [8]) it was 33%; in test [1] (at 50.0 µM) it was 21.6%; in test [2] (setting [7]) it was 1%; in test [2] (setting [8]) it was 28%; in test [2] (at 50.0 µM) it was 34.1%. For the same molecule, the growth inhibition in test [3] (setting [7]) is 7%; in test [3] (setting [8]), 57%; in test [3] (at 50.0 µM) it was 57.4%; in test [4] (setting [7]), 42%; in test [4] (setting [8]) it was 41%; in test [4] (at 50.0 µM), 13.5%. The growth inhibition in test [5] (setting [7]) is 24%; in test [5] (setting [8]) it was 69%; in test [5] (at 50.0 µM) it was 70.9% (active); in test [6] (setting [7]), 18%; in test [6] (setting [8]), 68%; in test [6] (at 50.0 µM), 58.1%.
`COC(CC[P+](c1ccccc1)(c1ccccc1)c1ccccc1)(C(=O)c1ccccc1)c1ccccc1` (stereo not given): the growth inhibition in test [1] (setting [7]) is 91% (active); in test [1] (setting [8]), 99% (active); in test [1] (at 50.0 µM) it was 98.7% (active); in test [2] (setting [7]) it was 97% (active); in test [2] (setting [8]) it was 99% (active); in test [2] (at 50.0 µM), 99.7% (active). In addition, the growth inhibition is 88% (active) in test [3] (setting [7]); 99% (active) in test [3] (setting [8]); 99.8% (active) in test [3] (at 50.0 µM); 90% (active) in test [4] (setting [7]); 99% (active) in test [4] (setting [8]); 98.8% (active) in test [4] (at 50.0 µM). The growth inhibition was 94% (active) in test [5] (setting [7]); 100% (active) in test [5] (setting [8]); 99.7% (active) in test [5] (at 50.0 µM); 92% (active) in test [6] (setting [7]); 100% (active) in test [6] (setting [8]); 99.5% (active) in test [6] (at 50.0 µM).
With `CCC(CC)C(c1ccc(O)cc1)c1ccc(O)cc1`, the growth inhibition in test [1] (setting [7]) is 92% (active); in test [1] (setting [8]) it was 99% (active); in test [1] (at 50.0 µM), 99.5% (active); in test [2] (setting [7]), 83% (active); in test [2] (setting [8]), 100% (active); in test [2] (at 50.0 µM), 99.5% (active). Also, the growth inhibition was 88% (active) in test [3] (setting [7]); 77% (active) in test [3] (setting [8]); 99.6% (active) in test [3] (at 50.0 µM); 97% (active) in test [4] (setting [7]); 100% (active) in test [4] (setting [8]); 99.2% (active) in test [4] (at 50.0 µM). Also, the growth inhibition in test [5] (setting [7]) was 75% (active); in test [5] (setting [8]), 98% (active); in test [5] (at 50.0 µM), 99.7% (active); in test [6] (setting [7]) it was 95% (active); in test [6] (setting [8]), 100% (active); in test [6] (at 50.0 µM) it was 99.5% (active).
For the molecule `CC1(C)c2ccccc2Cc2cc3ccccc3nc21`, the growth inhibition in test [1] (setting [7]) is 0%; in test [1] (setting [8]), 98% (active); in test [1] (at 50.0 µM), 97.8% (active); in test [2] (setting [7]), -4%; in test [2] (setting [8]) it was 99% (active); in test [2] (at 50.0 µM) it was 93% (active). For the same molecule, the growth inhibition in test [3] (setting [7]) was -5%; in test [3] (setting [8]), 97% (active); in test [3] (at 50.0 µM) it was 90.2% (active); in test [4] (setting [7]), 1%; in test [4] (setting [8]), 95% (active); in test [4] (at 50.0 µM), 25.2%. Moreover, the growth inhibition was -3% in test [5] (setting [7]); 98% (active) in test [5] (setting [8]); 94% (active) in test [5] (at 50.0 µM); -1% in test [6] (setting [7]); 98% (active) in test [6] (setting [8]); 83.2% (active) in test [6] (at 50.0 µM).
Turning to `O=C1NC(=S)S/C1=C\c1ccc(F)cc1`, the growth inhibition in test [1] (setting [7]) was -4%; in test [1] (setting [8]) it was 6%; in test [1] (at 50.0 µM), 76% (active); in test [2] (setting [7]), 7%; in test [2] (setting [8]), 15%; in test [2] (at 50.0 µM), 85.7% (active). Also, the growth inhibition is 2% in test [3] (setting [7]); 22% in test [3] (setting [8]); 74.1% (active) in test [3] (at 50.0 µM); -9% in test [4] (setting [7]); 1% in test [4] (setting [8]); 64.8% in test [4] (at 50.0 µM). In addition, the growth inhibition in test [5] (setting [7]) was -2%; in test [5] (setting [8]), 0%; in test [5] (at 50.0 µM) it was 57%; in test [6] (setting [7]), -4%; in test [6] (setting [8]) it was 4%; in test [6] (at 50.0 µM), 80.3% (active).

For the origin of these results see PubChem BioAssay (NCI).
